Key:
Type in all cases: functional
Plasmodium falciparum [1] = test: GSK_TCMDC: Inhibition of Plasmodium falciparum 3D7 in whole red blood cells, using parasite LDH activity as an index of growth. Test compounds present at 2uM
Plasmodium falciparum [2] = test: GSK_TCMDC: Inhibition of Plasmodium falciparum Dd2 in whole red blood cells, using parasite LDH activity as an index of growth. Test compounds present at 2uM
HepG2 = test: GSK_TCMDC: Percent inhibition of human HepG2 cell line. Test compounds present at 10uM.

SMILES: Cl.Nc1nc(Nc2ccc(Cl)cc2)nc2ccccc12
- Inhibition (Plasmodium falciparum [1]): 100%
- Inhibition (Plasmodium falciparum [2]): 21%
- Inhibition (HepG2): 6%

SMILES: Cl.c1cc2c3c(cccc3c1)NC(CCCCCCCCC1=Nc3cccc4cccc(c34)N1)=N2
- Inhibition (Plasmodium falciparum [1]): 93%
- Inhibition (Plasmodium falciparum [2]): 6%
- Inhibition (HepG2): 14%

SMILES: Nc1cccc(CNCc2ccc(-c3cccc(-c4nc5ccccc5[nH]4)c3)cc2)c1.O=C(O)C(F)(F)F
- Inhibition (Plasmodium falciparum [1]): 100%
- Inhibition (Plasmodium falciparum [2]): 78%
- Inhibition (HepG2): 12%

SMILES: CC1CCC(C(C)C)C(OC(=O)CSc2nnc3c(n2)[nH]c2ccccc23)C1 (stereo not drawn)
- Inhibition (Plasmodium falciparum [1]): 88%
- Inhibition (Plasmodium falciparum [2]): 74%
- Inhibition (HepG2): 0%

SMILES: N=C(N)Nc1nc(-c2ccc(NC(=O)Nc3cccc(-c4csc(NC(=N)N)n4)c3)cc2)cs1
- Inhibition (Plasmodium falciparum [1]): 94%
- Inhibition (Plasmodium falciparum [2]): 80%
- Inhibition (HepG2): 0%

SMILES: CC[C@H](C)CNC(=O)c1cncc(-c2cccc(CNCCCc3ccccc3)c2)c1.O=C(O)C(F)(F)F
- Inhibition (Plasmodium falciparum [1]): 95%
- Inhibition (Plasmodium falciparum [2]): 0%
- Inhibition (HepG2): 9%

SMILES: Cl.O=C(OCC1CCN(Cc2ccccc2)C1)c1ccc(Cl)cc1 (stereo not drawn)
- Inhibition (Plasmodium falciparum [1]): 100%
- Inhibition (Plasmodium falciparum [2]): 4%
- Inhibition (HepG2): 0%

SMILES: CCCC(C)Nc1nc(C)cc(N[C@@H](Cc2ccccc2)C(=O)Nc2ccc(OC)cc2)n1.O=C(O)C(F)(F)F (stereo partly drawn)
- Inhibition (Plasmodium falciparum [1]): 100%
- Inhibition (Plasmodium falciparum [2]): 72%
- Inhibition (HepG2): 24%

SMILES: CCNc1cc(C(=O)N[C@@H](Cc2cccc(F)c2)[C@H](O)CNC(C)CCCC(C)C)cc(N2CCCCS2(=O)=O)c1.Cl (stereo partly drawn)
- Inhibition (Plasmodium falciparum [1]): 98%
- Inhibition (Plasmodium falciparum [2]): 97%
- Inhibition (HepG2): 0%

SMILES: Cc1nc2ccc3nc(NC(=O)c4ccno4)sc3c2s1
- Inhibition (Plasmodium falciparum [1]): 99%
- Inhibition (Plasmodium falciparum [2]): 97%
- Inhibition (HepG2): 6%

SMILES: CN(Cc1ccc(NC(=O)NC2CCN(C(=O)/C=C/c3ccc(Cl)c(Cl)c3)CC2)cc1)C1CCOCC1
- Inhibition (Plasmodium falciparum [1]): 96%
- Inhibition (Plasmodium falciparum [2]): 14%
- Inhibition (HepG2): 9%

SMILES: COC(=O)c1cccc(C#CCCOCCCCCCNC[C@H](O)c2cc(Cl)c(N)c(Cl)c2)c1
- Inhibition (Plasmodium falciparum [1]): 97%
- Inhibition (Plasmodium falciparum [2]): 88%
- Inhibition (HepG2): 12%

SMILES: Cc1cc(=O)c(-c2ccc(Oc3cccc(Cl)c3)cc2)c(C)[nH]1
- Inhibition (Plasmodium falciparum [1]): 95%
- Inhibition (Plasmodium falciparum [2]): 89%
- Inhibition (HepG2): 23%

SMILES: CNC(=O)c1cc(S(=O)(=O)Nc2ccc(OC)cc2)cs1
- Inhibition (Plasmodium falciparum [1]): 95%
- Inhibition (Plasmodium falciparum [2]): 48%
- Inhibition (HepG2): 11%

SMILES: Cc1ccc(Cn2ncc(N3CCC(N)CC3)c(Cl)c2=O)cc1NC(=O)Nc1ccc(-c2ccccc2)cc1.O=C(O)C(F)(F)F
- Inhibition (Plasmodium falciparum [1]): 90%
- Inhibition (Plasmodium falciparum [2]): 25%
- Inhibition (HepG2): 29%

SMILES: CN(C)c1ccc(CN2CCC(NC(=O)c3ccc(-c4cccc(C(F)(F)F)c4)s3)CC2)cc1.O=C(O)C(F)(F)F
- Inhibition (Plasmodium falciparum [1]): 97%
- Inhibition (Plasmodium falciparum [2]): 40%
- Inhibition (HepG2): 90%

SMILES: COc1cc(CNCCCCCCNCc2cc(OC)c3ccccc3c2OC)c(OC)c2ccccc12.CS(=O)(=O)O
- Inhibition (Plasmodium falciparum [1]): 100%
- Inhibition (Plasmodium falciparum [2]): 40%
- Inhibition (HepG2): 99%

SMILES: O=[N+]([O-])c1ccc(N2CCCN(C(=S)Nc3ccc(F)cc3Br)CC2)nc1
- Inhibition (Plasmodium falciparum [1]): 100%
- Inhibition (Plasmodium falciparum [2]): 99%
- Inhibition (HepG2): 4%

SMILES: Cc1nnc2sc(-c3cccc(NC(=O)c4ccc(N5CCCCC5)c([N+](=O)[O-])c4)c3)nn12
- Inhibition (Plasmodium falciparum [1]): 87%
- Inhibition (Plasmodium falciparum [2]): 20%
- Inhibition (HepG2): 3%

SMILES: CC(=O)NCCNc1cc(N2CCc3ncnc(Nc4ccc(OCc5c(F)cccc5F)c(Cl)c4)c3C2)ncn1
- Inhibition (Plasmodium falciparum [1]): 100%
- Inhibition (Plasmodium falciparum [2]): 100%
- Inhibition (HepG2): 55%

SMILES: COc1ccc2ncc(F)c(CCN3C[C@H](CNCc4cc(C#N)c5c(c4)OCCO5)[C@H](O)C3)c2n1.Cl
- Inhibition (Plasmodium falciparum [1]): 100%
- Inhibition (Plasmodium falciparum [2]): 64%
- Inhibition (HepG2): 7%

Source: ChEMBL document CHEMBL1157539, “Thousands of chemical starting points for antimalarial lead identification” (Nature, 2010)
